Laboratory results taken from PubChem BioAssay (Tox21).
Values joined by “and” are separate entries in the source; they are usually repeats but may differ in a detail not shown here. Equal values may be shown once. Records with an inconclusive call do not appear. A structure can be active in one record and inactive in another. Active and inactive are the calls of the source. Calls come from the whole dose curve; as a rule, active = well fitted cell-killing curve with a large enough effect in the repeat runs; inconclusive = weak or mixed curves, or effect the other way; inactive = flat fitted curve, though single readings scatter.

experiment: Nuclear factor erythroid 2-related factor 2/antioxidant responsive element (Nrf2/ARE) small molecule agonists: qHTS cell viability counter screen in human keratinocytes (AID 1919968); settings: KeratinoSens HaCaT ARE cells viability, CellTiter-Fluor, 24 h; series mostly up to 92.4 µM; activity change, negative = cytotoxicity: at the top concentration; note: nearly all actives have a fitted effect of over 55% in size
From the text: U.S. Tox21 Program National Center for Advancing Translational Sciences [NCATS] Division of Preclinical Innovation [DPI] U.S. Environmental Protection Agency [EPA] National Institutes of Environmental Health Sciences [NIEHS] National Toxicology Program [NTP] U.S. Food and Drug Administration [FDA] Tox21 Assay Overview: Oxidative stress has been implicated in the pathogenesis of a variety of diseases ranging from cancer to neurodegeneration. The antioxidant response element (ARE) signaling pathway plays an important role in the amelioration of oxidative stress. The KeratinoSens (Givaudan, Switzerland) is an in vitro test method which quantifies luciferase induction as a measure of activation of Keap1-Nrf2-antioxidationt/electrophile response element (ARE) dependant pathway in HaCaT human keratinocytes stably transfected with a selectable plasmid. The KeratinoSens assay is a cell-based assay with a reporter cell line to detect potential skin sensitizers by their ability to induce the Nrf2/ARE-response. The activation of the report gene under culture conditions can be detected by ONE-Glo Luciferase Assay System (Promega, Madison, WI). This cell line has been used to screen the Tox21 10K compound library to identify agonists that induce oxidative stress. The cytotoxicity of the Tox21 compound library against the KS-ARE cell line was tested in parallel by measuring the cell viability using CellTiter- Fluor assay system (Promega, Madison, WI) in the same wells.
Tox21 Assay Protocol Summary: HaCaT derived cell line KeratinoSens were dispensed at 1,500 cells/5uL/well in 1536-well white wall/solid bottom plates using a Multidrop Combi (ThermoFisher Scientific, Waltham, MA) dispenser. After the assay plates were incubated at 37 C/5% CO2 for 5 h, 23 nL of compounds dissolved in DMSO, positive controls or DMSO only was transferred to the assay plate by a pintool workstation (Kalypsys, San Diego, CA). The plates were incubated at 37 C/5% CO2 for 23 h, followed by addition of 1uL/well of CellTiter-Fluor reagent into the assay plates using a Flying Reagent Dispenser (Aurora Discovery, San Diego, CA) for cell viability readout that measures cytotoxicity. After 1 h incubation at 37 C/5% CO2 the fluorescence intensity was measured using a ViewLux (PerkinElmer, Shelton, CT) plate reader.
% is set by controls: 0 for no effect and ±100 for the full control effect; potency is the fitted concentration of half-maximal effect.

With `CC(C)c1ccc(OP(=O)(Oc2ccc(C(C)C)cc2)Oc2ccc(C(C)C)cc2)cc1` as the molecule, how does the Potency read?
Its Potency is “inactive”.

Which Potency does the source give for `CNC(=O)Oc1ccccc1OC(C)C` here?
Its Potency is “inactive”.

With `CO[C@@H]1[C@H](OC(=O)NC(=O)CCl)CC[C@]2(CO2)[C@H]1[C@@]1(C)O[C@@H]1CC=C(C)C` as the molecule, how does the activity change, negative = cytotoxicity read?
Its activity change, negative = cytotoxicity is -2.18% [at 19 µM] (inactive).

For `Clc1ccccc1-c1nnc(-c2ccccc2Cl)nn1`, which Potency is on record?
The Potency was “inactive”.

With `CN(C)c1ccc(C(=O)c2ccc(N(C)C)cc2)cc1` as the molecule, how does the “activity change, negative = cytotoxicity” value read?
Its value is -21.1% (inactive).

With `CC(Oc1ccc(Cl)cc1Cl)C(=O)O` (stereo not given) as the molecule, how does the Potency read?
Its Potency is “inactive”.

For `O=S(=O)(c1ccc(Cl)cc1)c1cc(Cl)c(Cl)cc1Cl`, which “activity change, negative = cytotoxicity” value is on record?
The value was 7.62% (inactive).

With `COc1cc2c(cc1OC)[C@@]13CCN4CC5=CCO[C@H]6CC(=O)N2[C@H]1[C@H]6[C@H]5C[C@H]43` as the molecule, how does the “activity change, negative = cytotoxicity” value read?
The value was -1.12% (inactive).

With `COP(=S)(OC)SCn1nnc2ccccc2c1=O` as the molecule, how does the Potency read?
The Potency was “inactive”.

For `C=CC1(C)OC(=O)N(c2cc(Cl)cc(Cl)c2)C1=O` (stereo not given), which “activity change, negative = cytotoxicity” value is on record?
The value was 0.432% (inactive).

With `Cc1cc(-c2cc(C)c(N)c(C)c2)cc(C)c1N` as the molecule, how does the Potency read?
The Potency was “inactive”.

For `CCCCSP(=O)(SCCCC)SCCCC`, which Potency is on record?
Its Potency is “inactive”.

With `Cc1ccccc1O` as the molecule, how does the Potency read?
The Potency was “inactive”.

Which Potency does the source give for `CCCn1cc[n+](C)c1` here?
Its Potency is “inactive”.

For `O=c1ccc(=O)[nH][nH]1`, which Potency is on record?
The Potency was “inactive”.

For `Cc1ccc2c(c1N)C(=O)c1ccccc1C2=O`, which “activity change, negative = cytotoxicity” value is on record?
Its value is -6.42% (inactive).

With `N#CCCC#N` as the molecule, how does the “activity change, negative = cytotoxicity” value read?
Its value is 2.31% (inactive).

With `C1CCC(NC2CCCCC2)CC1` as the molecule, how does the Potency read?
Its Potency is “inactive”.

With `O=P(O)(O)CCCl` as the molecule, how does the Potency read?
Its Potency is “inactive”.

Which Potency does the source give for `CCC(C)(CC)c1cc(NC(=O)c2c(OC)cccc2OC)on1` here?
Its Potency is “inactive”.

Which Potency does the source give for `CN(C)C(=S)SSC(=S)N(C)C` here?
The Potency was 95.5 nM (active) and 137 nM (active) and 119 nM (active).

With `O=C(O)COc1ccc(Cl)cc1Cl` as the molecule, how does the Potency read?
The Potency was “inactive”.

For `CC(C)c1ccc(O)cc1`, which “activity change, negative = cytotoxicity” value is on record?
Its value is 4.63% (inactive).

Which Potency does the source give for `CC(C)N(C(=O)CCl)c1ccccc1` here?
The Potency was 54.5 µM (active).

With `C[C@]12CC[C@H]3[C@@H](CC=C4C[C@@H](O)CC[C@@]43C)[C@@H]1CC[C@@H]2O` as the molecule, how does the “activity change, negative = cytotoxicity” value read?
The value was -0.516% [at 42.5 µM] (inactive).

For `CC1(C)C(=O)NC(=O)NC1=O`, which “activity change, negative = cytotoxicity” value is on record?
The value was 0.491% (inactive).

With `C=C(C)[C@H]1Cc2c(ccc3c2O[C@@H]2COc4cc(OC)c(OC)cc4[C@@H]2C3=O)O1` as the molecule, how does the Potency read?
The Potency was “inactive and 29.8 nM (active)”.

For `O=[N+]([O-])c1cccc(O)c1`, which “activity change, negative = cytotoxicity” value is on record?
The value was 3.77% (inactive).

With `O=NN1CCCCC1` as the molecule, how does the “activity change, negative = cytotoxicity” value read?
Its value is 0.834% (inactive).

With `CC(C)NC(C)C` as the molecule, how does the Potency read?
Its Potency is “inactive”.

For `CN(C)N`, which “activity change, negative = cytotoxicity” value is on record?
The value was 2.14% (inactive).

With `C=C(Cl)CCl` as the molecule, how does the “activity change, negative = cytotoxicity” value read?
Its value is 4.52% (inactive).

For `C=CCO`, which Potency is on record?
The Potency was “inactive”.

Which Potency does the source give for `Sc1ccccc1` here?
Its Potency is “inactive”.

Which “activity change, negative = cytotoxicity” value does the source give for `CCOC(=O)c1ccccc1S(=O)(=O)NC(=O)Nc1nc(Cl)cc(OC)n1` here?
The value was -1.04% (inactive).

With `COP(=O)(CCC(=O)NCO)OC` as the molecule, how does the “activity change, negative = cytotoxicity” value read?
The value was 0.266% (inactive).

For `CC1CC(CC2CCC(N)C(C)C2)CCC1N` (stereo not given), which Potency is on record?
Its Potency is 7.82 µM (active).

With `CCOC(=O)CP(=O)(OCC)OCC` as the molecule, how does the “activity change, negative = cytotoxicity” value read?
The value was 0.907% (inactive).

Which “activity change, negative = cytotoxicity” value does the source give for `Clc1nc(Cl)nc(Nc2ccccc2Cl)n1` here?
The value was 2.76% (inactive).

Which “activity change, negative = cytotoxicity” value does the source give for `COc1ccc2c(c1OC)C(=O)O[C@@H]2[C@H]1c2cc3c(cc2CCN1C)OCO3` here?
Its value is -2.76% (inactive).
